Source: PubChem BioAssay
Potency and affinity values are given separately. Results filed as inconclusive are left out. The source made the active and inactive calls.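 Rule for the calls, unless noted: active = falling signal with fitted half-maximal potency no higher than twice the top valid tested dose; inconclusive = poor fit quality, or flat fit spanning -70% to -30%; inactive = potency over limit, rising signal, or flat fit inside 30%.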

Key:
[1] = fungal growth arrest, C. neoformans – Alamar Blue, cherry-picks, dose response (AID 686998)
[2] = C. neoformans lysis by adenylate kinase leakage – AK release luminescence, cherry-picks, dose response (AID 687000;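 active = fitted dose curve reaches 40% lysis signal rise at or below the highest valid concentration tested for that sample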;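 note: luminescent detection of adenylate kinase leaking from lysed yeast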)
[3] = viability loss in HepG2 hepatoma cells – cell-based, cherry-picks, set 2, cytotoxicity control, dose response (AID 687002;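 active = a dose-response fit showing signal loss, with half-maximal concentration no higher than twice the top tested dose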)
[4] = viability loss in HeLa cells – cell-based, ATP luminescence, cherry-pick samples, cytotoxicity control, dose response (AID 687004;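 active = a fitted half-maximal concentration no higher than twice the top valid tested dose, with signal falling as cells die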)

Measured: outcome

O=C(NC1CCCCC1)N[C@H]1C=C[C@@H](CC(=O)N2CCOCC2)O[C@H]1CO
inactive: all assays above

Cc1ccc(S(=O)(=O)N[C@H]2CC[C@H](CCNC(=O)C3CCCC3)O[C@@H]2CO)cc1
inactive: all assays above

C[C@H]1CN([C@@H](C)CO)C(=O)Cc2cc(NS(=O)(=O)c3ccc(F)cc3)ccc2O[C@@H]1CN(C)S(=O)(=O)c1ccc(F)cc1
inactive: all assays above

Cc1ccc(S(=O)(=O)N[C@@H]2CC[C@H](CCNC(=O)C3CCCC3)O[C@@H]2CO)cc1
inactive: all assays above

CNC[C@@H]1OCCCC[C@H](C)Oc2ccc(NC(=O)c3ccccc3)cc2C(=O)N([C@@H](C)CO)C[C@@H]1C
inactive: all assays above

CCCNC(=O)N1[C@H](CO)[C@@H](c2ccc(C3=CCCC3)cc2)[C@@H]1CN(C)C(C)=O
inactive: all assays above

CC=Cc1ccc2n(c1=O)C[C@H]1[C@H](CO)[C@@H](C(=O)N3CCOCC3)N(CC3CC3)[C@@H]21 (mixture of isomers)
inactive: all assays above

O=C(C[C@H]1CC[C@H]2[C@@H](COC[C@@H](O)CN2C(=O)c2ccc(F)cc2)O1)N1CCOCC1
inactive: all assays above

C[C@@H]1CN([C@@H](C)CO)C(=O)c2cccc(NC(=O)Nc3ccccc3)c2O[C@H]1CN(C)S(=O)(=O)c1cn(C)cn1
inactive: all assays above

CNC(=O)CSc1ncnc2c1cnn2-c1ccccc1
inactive: all assays above

Cc1cc(C)c(NC(=O)C2CCCCN2C)c(C)c1 (stereo not given)
inactive: all assays above

C[C@@H]1CN([C@@H](C)CO)C(=O)CCCn2cc(nn2)CO[C@@H]1CN(C)Cc1ccc2c(c1)OCO2
inactive: all assays above

C[C@@H]1CN([C@H](C)CO)C(=O)c2cc(-c3ccc(C#N)cc3)cnc2O[C@@H]1CN(C)C(=O)Nc1ccc(F)cc1
inactive: all assays above

O=C(CN(c1ccc(F)cc1)S(=O)(=O)c1ccccc1)NC1CCCCCC1
inactive: all assays above

Cc1cc(C)c(NC(=O)C(C)N2CCCCCC2)c(C)c1 (stereo not given)
inactive: all assays above

O=C(NC[C@@H]1[C@H](c2ccccc2)[C@@H](CO)N1C(=O)Cc1cccnc1)C1CCC1
inactive: all assays above

C[C@H](CO)N1C[C@H](C)[C@H](CN(C)S(=O)(=O)c2ccc(F)cc2)Oc2ccc(NS(=O)(=O)c3ccc(Cl)cc3)cc2C1=O
inactive: all assays above

O=C(NC(=S)Nc1ccc(CN2CCOCC2)cc1)c1ccc([N+](=O)[O-])cc1
inactive: all assays above

C[C@@H]1CCCCO[C@@H](CN(C)S(=O)(=O)c2ccccc2)[C@H](C)CN([C@@H](C)CO)C(=O)c2cc(NC(=O)Nc3ccc(F)cc3)ccc2O1
inactive: all assays above

C[C@H](CO)N1C[C@H](C)[C@@H](CN(C)S(=O)(=O)c2ccc(Cl)cc2)Oc2c(NS(=O)(=O)c3ccc(F)cc3)cccc2C1=O
inactive: all assays above

CN1C(=O)c2cc(NS(C)(=O)=O)ccc2OC[C@@H]2O[C@@H](CC(=O)O)CC[C@H]21
inactive: all assays above

Cc1ccc(S(=O)(=O)Nc2ccc3c(c2)C(=O)N([C@@H](C)CO)C[C@H](C)[C@H](CN(C)C(=O)Nc2ccc(C(F)(F)F)cc2)O3)cc1
inactive: all assays above

CNC(=O)C[C@H]1CC[C@H]2[C@H](COc3ccc(NC(=O)Nc4ccccc4)cc3C(=O)N2C)O1
inactive: all assays above

CO[C@@H]1CN(C)C(=O)c2ccc(NC(=O)NC(C)C)cc2OC[C@H](C)NC[C@@H]1C
inactive: all assays above

CCCC(=O)N1CCCC1(C)C(=O)Nc1ccc(C)c(C)c1 (stereo not given)
inactive: all assays above

Cc1ccc(S(=O)(=O)N(C)C[C@@H]2Oc3ncc(Br)cc3C(=O)N([C@@H](C)CO)C[C@H]2C)cc1
inactive: all assays above

CN1CCN(C(=O)CN(c2ccc(I)cc2)S(=O)(=O)c2ccccc2)CC1
inactive: all assays above

COCC(=O)N1C[C@H](C)[C@H](OC)CN(C)C(=O)c2ccc(NC(=O)NC(C)C)cc2OC[C@@H]1C
inactive: all assays above

C[C@H](CO)N1C[C@H](C)[C@@H](CN(C)S(=O)(=O)c2ccccc2)Oc2c(NC(=O)Nc3cccc4ccccc34)cccc2C1=O
inactive: all assays above

C[C@@H]1CN([C@@H](C)CO)C(=O)c2cc(C3=CCCCC3)cnc2O[C@H]1CN(C)C(=O)Cc1cccnc1
inactive: all assays above

CC(C)NC(=O)N1CC[C@@H]2[C@@H](CO)N(C)c3ccc(-c4cccc(F)c4)cc3[C@@H]21
inactive: all assays above

COc1ccc(-c2cnc3c(c2)C(=O)N([C@H](C)CO)C[C@H](C)[C@H](CN(C)Cc2ccc(F)cc2)O3)cc1
inactive: all assays above

O=C(O)C/C(=C\c1cccc(NC(=O)c2ccccc2Cl)c1)c1nc2ccccc2s1
inactive: all assays above

Cc1cccc(C)c1NC(=O)CN1CCN(C(=O)CNC(=O)c2ccc(N3CCCC3=O)cc2)CC1
inactive: all assays above

COc1cc(CNC(C)(C)C)ccc1OCC(=O)NC(C)(C)C
inactive: all assays above

Cc1ccc(NC(=O)C2(C)CCCN2CC(C)C)cc1C (stereo not given)
inactive: all assays above

COc1ccc(CN(C)C[C@@H]2Oc3ccc(NC(=O)C4CC4)cc3C(=O)N([C@H](C)CO)C[C@H]2C)cc1
inactive: all assays above

CC(C)(C)C(=O)N1CCCC1C(=O)Nc1ccccc1 (stereo not given)
inactive: all assays above

CO[C@@H]1CN(C)C(=O)c2cc(NC(=O)C3CC3)ccc2OC[C@H](C)N(C(=O)c2ccncc2)C[C@H]1C
inactive: all assays above

O=C(N[C@H]1CC[C@@H](CCn2cc(-c3ccccc3)nn2)O[C@@H]1CO)c1cnccn1
inactive: all assays above

C[C@H]1CN([C@@H](C)CO)C(=O)c2cc(Br)cnc2O[C@@H]1CN(C)Cc1ccccn1
inactive: all assays above

COc1ccc(CN(C)C[C@H]2OCCCC[C@@H](C)Oc3ccc(NC(=O)c4ccccc4)cc3C(=O)N([C@H](C)CO)C[C@@H]2C)cc1
inactive: all assays above

O=C(Nc1ccc(Cl)c([N+](=O)[O-])c1)c1ccco1
inactive: all assays above

C/C=C/c1cnc2c(c1)C(=O)N([C@H](C)CO)C[C@@H](C)[C@@H](CN(C)C(=O)C1CCCCC1)O2
inactive: all assays above

CCC(=O)N1[C@@H]2c3cccc(=O)n3C[C@H]1[C@H](CO)[C@H]2C(=O)NCc1ccccc1
inactive: all assays above

CO[C@H]1CN(C)C(=O)c2cc(NC(=O)c3ccccc3F)ccc2OC[C@H](C)N(CC2CCOCC2)C[C@H]1C
inactive: all assays above

O=C(C[C@H]1CC[C@H]2[C@@H](COC[C@@H](O)CN2S(=O)(=O)c2ccc(Oc3ccccc3)cc2)O1)NC1CCC1
inactive: all assays above

COCC(=O)N1[C@H](C#N)[C@H](c2ccc(C#Cc3ccccc3F)cc2)[C@H]1CO
inactive: all assays above

COc1cccc(S(=O)(=O)Nc2ccc3c(c2)[C@H]2C[C@H](CC(=O)NCc4ccccc4F)O[C@@H](CO)[C@H]2O3)c1
inactive: all assays above

COc1cccc(S(=O)(=O)N2C[C@@H](O)COC[C@@H]3O[C@H](CC(=O)N4CCN(C)CC4)CC[C@H]32)c1
inactive: all assays above

O=C(NC1CCCC1)N1CCCCN2[C@H](CO)[C@@H](c3ccc(-c4cncnc4)cc3)[C@H]2C1
inactive: all assays above

CCC(=O)N(C)C[C@H]1Oc2cc(C#CC(C)(C)O)ccc2S(=O)(=O)N([C@@H](C)CO)C[C@@H]1C
inactive: all assays above

C[C@@H]1CN([C@H](C)CO)C(=O)c2cccc(NC(=O)C3CC3)c2O[C@H]1CN(C)Cc1ccc(C(=O)O)cc1
inactive: all assays above

COc1ccccc1C#Cc1ccc2c(c1)O[C@@H](CN(C)C(C)=O)[C@@H](C)CN([C@H](C)CO)S2(=O)=O
inactive: all assays above

CCC(C)(C(=O)Nc1ccccc1C)N(C(=O)CNC(C)=O)c1ccc(C)cc1 (stereo not given)
inactive: all assays above
